Measurements as given in PubChem BioAssay AID2112 (National Center for Advancing Translational Sciences (NCATS), 2009).
Hit rate of the full screen: of about 240,000 compounds, about 15 (0.006%) were called active. These entries were drawn from the full list. Values without a mark were called inactive. Calls come from the whole dose curve; as a rule, active = well fitted inhibition curve with a large enough effect; inconclusive = small, poorly fitted or top-dose-only effect, or effect the other way, or another doubt; inactive = no such curve, though single readings can be large or run the other way.

Each compound was assayed against Lysosomal alpha-glucosidase (Homo sapiens) (UniProt P10253) (assay: qHTS Assay for Inhibitors and Activators of Human alpha-Glucosidase From Spleen Homogenate). Conditions: 4-MU-alpha-glucoside fluorescence; series mostly up to 79.9 µM; activity change, negative = inhibition: at the top concentration.
How it was run: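 Compounds were titrated against alpha-glucosidase in spleen homogenate at pH 5.0, with 1 mM 4-methylumbelliferyl substrate for 40 min at 37 C. Reactions were quenched with pH 10 NaOH/glycine and fluorescence measured.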
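Note: 0% = enzyme with vehicle and -100% = no enzyme basal signal.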

Structure (SMILES) | activity change, negative = inhibition [%]
CC[C@H](C)[C@H](NC(=O)[C@H](CCCNC(=N)N)NC(=O)[C@H](CCCNC(=N)N)NC(=O)[C@H](CC(C)C)NC(=O)[C@H](Cc1ccccc1)NC(=O)CNC(=O)CNC(=O)[C@@H](N)Cc1ccc(O)cc1)C(=O)N[C@@H](CCCNC(=N)N)C(=O)N1CCC[C@H]1C(=O)N[C@@H](CCCCN)C(=O)N[C@@H](CC(C)C)C(=O)N[C@@H](CCCCN)C(=O)N[C@@H](Cc1c[nH]c2ccccc12)C(=O)N[C@@H](CC(=O)O)C(=O)N[C@@H](CC(N)=O)C(=O)N[C@@H](CCC(N)=O)C(=O)O | -9.54
COc1ccc(-c2ccc(C3C4C=CCCC4(C)C(=O)N3Cc3ccccc3)c(F)c2)cc1OC (stereo unspecified) | -2.95
Cc1ccc(-n2c(SCC(=O)N3c4ccccc4Sc4ccccc43)nnc2-c2ccncc2)cc1 | -8.44
BrC1C(Br)C(Br)C(Br)C(Br)C1Br (stereo unspecified) | 5.06
CCCC(Cl)CCCC(Cl)CCC(Cl)CCC(Cl)CCC(Cl)CCCC(Cl)CCC (stereo unspecified) | -7.48
O=C(NC(CC(=O)N1CCN(c2ccccc2)CC1)c1ccccc1)c1ccccc1Cl (stereo unspecified) | -4.71
CC1(C)Cc2cccc(OCC(=O)N3CCN(c4ccc([N+](=O)[O-])cc4)CC3)c2O1 | -6.17
O=C1C2C(c3ccccc3)CC=CC2C(c2ccoc2)N1Cc1ccccc1 (stereo unspecified) | -8.93
COC(=O)CCc1ccccc1S(=O)(=O)N(CCC(=O)OC)Cc1ccccc1 | 3.68
C=CCSC(CC)(CC)C(N)=O | 0.0084
C/C(=N\NC(=S)Nc1ccc(C)cc1)c1cc2ccccc2o1 | 10.6
O=C(OCC(COC(=O)c1ccccc1)(COC(=O)c1ccccc1)COC(=O)c1ccccc1)c1ccccc1 | -1.65
Nc1nc2c(ncn2[C@@H]2O[C@H](COP(=O)(O)OP(=O)(O)OP(=O)(O)O)[C@@H](O)C2O)c(=O)[nH]1 (stereo partly specified) | 1.86
C[C@H]1CCC[C@@]2(C)CCCC[C@]12O | -4.13
CCC(C(=O)Nc1ccc(C(C)C)cc1)c1ccccc1 (stereo unspecified) | -5.23
COc1ccc(C2/C=C\CN(C(=O)c3ccc(C)cc3)C(Cc3ccccc3)C(=O)N2Cc2ccc(F)cc2)cc1 (stereo unspecified) | -1.47
CC(C)CC(COCc1ccc(Cl)cc1)N1CCN(C(=O)c2ccc(C(F)(F)F)cc2)CCC1=O (stereo unspecified) | -1.89
COc1ccc(C(CCN2CCOCC2)c2c(OC)cc(OC)c3c2OC(=O)CC3c2ccc(OC)cc2)cc1 (stereo unspecified) | -1.9
Cc1ccc(Nc2nc(C)cc(C)c2C(N)=O)cc1 | -2.03
O=C(CN1C(=O)NC(Cc2ccccc2)(Cc2ccccc2)C1=O)NCC1CCCCC1 | 0.793
C=C1CCN(C(CC(C)C)C(=O)NCc2cc(OC)c(OC)c(OC)c2)S(=O)(=O)c2ccccc21 (stereo unspecified) | -1.04
CCOC(=O)C(=CNNc1ccsc1C(=O)OC)C(=O)OCC | 4.66
CCCCN(CC)CCNC(=O)CCNC(=O)Cn1ccc2ccccc2c1=O | -7.84
O=C(CCCc1ccccc1)NCc1ccccc1 | 0.497
COC(=O)c1c(C)[nH]c(C(=O)/C=C/c2ccc(Cl)cc2)c1C | 2.56
O=c1ccn([C@@H]2O[C@H](COP(=O)(O)OP(=O)(O)OP(=O)(O)O)[C@@H](O)[C@H]2O)c(=O)[nH]1 | 1.76

Structure (SMILES) | activity change, negative = inhibition [%]
COCOc1cc(OC)ccc1C(=O)/C=C/c1ccc([N+](=O)[O-])cc1 | -9.06
CC(C)CO | -4.92
CC(=O)Nc1ccc(S(=O)(=O)N2N=NC3C2C2CC4C3(CN(C(=O)OC(C)(C)C)S4(=O)=O)O2)cc1 (stereo unspecified) | -4.01
O=C(CCN1CCCCC1)N=Nc1c(O)[nH]c2ccccc12 | 1.76
CC(=O)OCC(NC(=O)C(Cc1ccccc1)NC(=O)OC(C)(C)C)C1OC(n2ccc(=O)[nH]c2=O)C(OC(C)=O)C1OC(C)=O (stereo unspecified) | 3.72
COc1ccc(NC(=O)c2sc(N3CCOCC3)nc2-c2ccccc2)c(OC)c1 | -8.66
S=C(NNC(=S)NC1CC2CCC1C2)NC1CC2C=CC1C2 (stereo unspecified) | 7.45
O=S(O)S(=O)(=O)O | -1.43
COc1ccc(-c2ccc(OC)c(C3C4C=CCC(C)C4C(=O)N3Cc3ccccc3)c2)cc1C (stereo unspecified) | -0.333
COC(=O)c1ccc([C@@H](O)[C@H](C)C(=O)CC(=O)OC(C)(C)C)cc1 | -10.4
O=C(Cc1c[nH]c2ccccc12)N/N=C/c1cccc(F)c1 | -8.44
CCN(CC)CCNCc1ccc(OCc2ccc(Cl)nc2)c(OC)c1 | -0.785
N#CC1=C(N)Oc2[nH]c(=S)[nH]c(=O)c2C12C(=O)Nc1ccccc12 (stereo unspecified) | -1.33
C/C(=N\NC(=O)c1cc2c(s1)CCC(C)C2)c1cccnc1 (stereo unspecified) | 0.124
O=C(Nc1cccc(CCc2ccccn2)c1)c1ccc(Cl)cc1 | 3.21
C=C1/C(=C\C=C2\CCCC3(C)C2CCC3C(C)/C=C/C(O)C2CC2)CC(O)CC1O (stereo unspecified) | 4.41
Clc1ccc(C2=CSC3=Nc4cccc5cccc(c45)N23)cc1 | 1.96
CCOc1ccc(CN2CCN(Cc3ccc(C)o3)CC2CCO)cc1 (stereo unspecified) | -3.3
COc1ccc(NC(C(=O)Nc2cccc(C(C)=O)c2)c2ccccc2)cc1 (stereo unspecified) | -8.55
N#CCC(=O)N/N=C/c1ccc(SCC(=O)Nc2ccccc2)o1 | -3.71
O=C(O)c1ccc(/C=C2/SC(=S)N(c3cccc(C(F)(F)F)c3)C2=O)cc1 | -6.48
O=c1cc(-c2ccc(O)cc2)oc2c(-c3cc(-c4cc(=O)c5c(O)cc(O)cc5o4)ccc3O)c(O)ccc12 | 5.22
COc1ccc([N+](=O)[O-])cc1NC(=O)C(C)OC(=O)C1c2ccccc2Oc2ccccc21 (stereo unspecified) | -3.57
Cc1cc(C)nc(NS(=O)(=O)c2ccc(N/C=C\C(=O)c3cccs3)cc2)n1 | -0.279
CC(=O)N1CC[n+]2c(-c3ccc([N+](=O)[O-])cc3)csc21 | 2.47
